This is an account of results in PubChem BioAssay AID1159580 (chemical genetic matrix, 2015).

Screen size: about 5,500 compounds; about 2,000 (36%) were called active. Roughly 18% stayed inconclusive and do not appear here. Some of the results follow. Unmarked numbers belong to inactive results. Cut-off read from the data, not from the text of the source: active = normalized growth mostly below about 0.91 (no sharp cut-off); inconclusive = no clear call, values can overlap the other calls; inactive = mostly above about 0.92.

This test is described as follows: chemical genetic growth profiling, strain panel (AID 1159580).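 Note: tested at 20 µM; growth read once vehicle control cultures reached saturation at 30 °C; 1 = growth at the plate median or of vehicle wells; lower values mean less growth of the strain.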 The settings on record: growth OD.
Where [1] appears, read: S. cerevisiae deletion strains, locus YAL013W, strain DEP1, active compounds read low.
[2] abbreviates: S. cerevisiae deletion strains, locus YBR229C, strain ROT2, active compounds read low.
[3] abbreviates: S. cerevisiae deletion strains, locus YDL101C, strain DUN1, active compounds read low.
The mark [4] stands for this setting: S. cerevisiae deletion strains, locus YDR150W, strain NUM1, active compounds read low.
[5] abbreviates: S. cerevisiae deletion strains, locus YEL061C, strain CIN8, active compounds read low.
[6] abbreviates: S. cerevisiae deletion strains, locus YGR078C, strain PAC10, active compounds read low.
Setting [7] is: S. cerevisiae deletion strains, locus YHR030C, strain SLT2, active compounds read low.
Setting [8] is: S. cerevisiae deletion strains, locus YHR087W, strain rtc3, active compounds read low.
Setting [9] is: S. cerevisiae deletion strains, locus YJL187C, strain SWE1, active compounds read low.
[10] abbreviates: S. cerevisiae deletion strains, locus YJR043C, strain POL32, active compounds read low.
Where [11] appears, read: S. cerevisiae deletion strains, locus YJR075W, strain HOC1, active compounds read low.
[12] abbreviates: S. cerevisiae deletion strains, locus YKL190W, strain CNB1, active compounds read low.
[13] abbreviates: S. cerevisiae deletion strains, locus YLR039C, strain RIC1, active compounds read low.
Where [14] appears, read: S. cerevisiae deletion strains, locus YLR058C, strain SHM2 (second series), active compounds read low.
The mark [15] stands for this setting: S. cerevisiae deletion strains, locus YLR085C, strain ARP6, active compounds read low.
The mark [16] stands for this setting: S. cerevisiae deletion strains, locus YLR262C, strain YPT6, active compounds read low.
Setting [17] is: S. cerevisiae deletion strains, locus YML094W, strain GIM5, active compounds read low.
Setting [18] is: S. cerevisiae deletion strains, locus YMR219W, strain ESC1, active compounds read low.
Setting [19] is: S. cerevisiae deletion strains, locus YMR263W, strain SAP30, active compounds read low.
The mark [20] stands for this setting: S. cerevisiae deletion strains, locus YMR307W, strain GAS1, active compounds read low.
The mark [21] stands for this setting: S. cerevisiae deletion strains, locus YNL153C, strain GIM3, active compounds read low.
Where [22] appears, read: S. cerevisiae deletion strains, locus YNL298W, strain CLA4 (second series), active compounds read low.
[23] abbreviates: S. cerevisiae deletion strains, locus YNL322C, strain KRE1, active compounds read low.
Setting [24] is: S. cerevisiae deletion strains, locus YNR030W, strain Alg12, active compounds read low.
Setting [25] is: S. cerevisiae deletion strains, locus YPL055C, strain LGE1, active compounds read low.
[26] abbreviates: S. cerevisiae deletion strains, locus YPL241C, strain CIN2, active compounds read low.
[27] abbreviates: S. cerevisiae deletion strains, locus YPR135W, strain CTF4, active compounds read low.
The mark [28] stands for this setting: S. cerevisiae strains, strain wild type, active compounds read low.

In the case of `Nc1ccc2nonc2c1N`, the normalized growth is, setting by setting: under setting [1], 0.965; under setting [2], 0.96; (S. cerevisiae deletion strains, locus YCL061C, strain MRC1, active compounds read low) 0.902 (active); under setting [3], 0.906; (S. cerevisiae deletion strains, locus YDL134C, strain PPH21, active compounds read low) 0.968; under setting [4], 0.941. Also, the normalized growth under setting [5] is 0.956; the normalized growth under setting [6] is 0.933; the normalized growth under setting [7] was 0.804; the normalized growth under setting [8] is 0.993; the normalized growth under setting [9] was 0.974; the normalized growth under setting [10] is 0.951. In addition, the normalized growth was 0.985 under setting [11]; 0.983 under setting [12]; 0.908 under setting [13]; 0.967 under setting [14]; 0.853 under setting [15]; 0.902 under setting [16]. Further, the normalized growth was 0.954 under setting [17]; 0.982 under setting [18]; 0.923 under setting [19]; 0.882 under setting [20]; 0.919 (active) under setting [21]; 0.95 under setting [22]. Moreover, the normalized growth is, setting by setting: under setting [23], 0.988; under setting [24], 0.845 (active); under setting [25], 0.921; under setting [26], 0.919; under setting [27], 0.776; under setting [28], 0.955.
As to `Cc1ccc(Sc2ccc([N+](=O)[O-])cc2/C=C2\SC(=S)NC2=O)cc1`, the normalized growth is, setting by setting: under setting [1], 0.963; under setting [2], 0.992; under setting [3], 0.99; under setting [4], 0.982; under setting [5], 0.859 (active); under setting [6], 0.98. The normalized growth by setting is: under setting [7], 0.615 (active); under setting [8], 0.991; under setting [9], 1; under setting [10], 0.997; under setting [11], 0.976; under setting [12], 0.979. For the same compound, the normalized growth runs as follows: under setting [13], 0.324 (active); under setting [14], 0.999; under setting [15], 0.82; under setting [16], 0.744 (active); under setting [17], 0.897; under setting [18], 0.984. Also, the normalized growth by setting is: under setting [19], 0.978; under setting [20], 0.524 (active); under setting [21], 0.996; under setting [22], 0.887; under setting [23], 0.969; under setting [24], 0.903. The normalized growth was 0.963 under setting [25], 0.924 under setting [26], 0.553 (active) under setting [27] and 0.982 under setting [28].
On to `CC(=O)N[C@@H](Cc1c[nH]c2ccccc12)C(=O)OCc1cc(C(F)(F)F)cc(C(F)(F)F)c1`, for which the normalized growth is 0.999 under setting [1]; 1.02 (S. cerevisiae deletion strains, locus YAL040C, strain CLN3, active compounds read low); 1.01 (S. cerevisiae deletion strains, locus YDR363W, strain ESC2, active compounds read low); 1 (S. cerevisiae deletion strains, locus YER002W, strain NOP16, active compounds read low); 0.994 under setting [19]; 1.03 (S. cerevisiae deletion strains, locus YNL128W, strain TEP1, active compounds read low). Further, the normalized growth by setting is: under setting [21], 0.969; (S. cerevisiae deletion strains, locus YNL175C, strain NOP13, active compounds read low) 0.985; (S. cerevisiae deletion strains, locus YNL197C, strain WHI3, active compounds read low) 0.994; (S. cerevisiae deletion strains, locus YNL224C, strain SQS1, active compounds read low) 0.994; under setting [23], 1.01; (S. cerevisiae deletion strains, locus YOR083W, strain WHI5 (second series), active compounds read low) 1.03.
